About 83,000 compounds went through this panel and 20% of them were active in at least one assay; those are over-represented in the sample as a whole.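 Activity criterion: percent growth below 10, measured after cells in 96-well plates were exposed to a single compound concentration for 48 hours.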 Values without a mark were called inactive. Activity calls are given as the source filed them.
Assays:
Experiment in all cases: NCI-60 one-dose screen, 48 h (100 = growth as untreated, 0 = no growth, -100 = all killed)
Details in all cases: 10 µM unless noted
HCT-15 colon = system: HCT-15 colon
HT29 colon = system: HT29 colon
SNB-75 CNS = system: SNB-75 CNS
SNB-19 CNS = system: SNB-19 CNS
U251 CNS = system: U251 CNS
PC-3 prostate = system: PC-3 prostate
SK-MEL-5 melanoma = system: SK-MEL-5 melanoma
UACC-62 melanoma = system: UACC-62 melanoma
LOX IMVI melanoma = system: LOX IMVI melanoma
SK-MEL-28 melanoma = system: SK-MEL-28 melanoma
SK-MEL-2 melanoma = system: SK-MEL-2 melanoma
SN12C renal = system: SN12C renal
UO-31 renal = system: UO-31 renal
TK-10 renal = system: TK-10 renal
ACHN renal = system: ACHN renal
CAKI-1 renal = system: CAKI-1 renal
A498 renal = system: A498 renal
CCRF-CEM leukemia = system: CCRF-CEM leukemia
MOLT-4 leukemia = system: MOLT-4 leukemia
EKVX NSCLC = system: EKVX NSCLC

| SMILES | growth (HCT-15 colon) | growth (HT29 colon) | growth (SNB-75 CNS) | growth (SNB-19 CNS) | growth (U251 CNS) | growth (PC-3 prostate) | growth (SK-MEL-5 melanoma) | growth (UACC-62 melanoma) | growth (LOX IMVI melanoma) | growth (SK-MEL-28 melanoma) | growth (SK-MEL-2 melanoma) | growth (SN12C renal) | growth (UO-31 renal) | growth (TK-10 renal) | growth (ACHN renal) | growth (CAKI-1 renal) | growth (A498 renal) | growth (CCRF-CEM leukemia) | growth (MOLT-4 leukemia) | growth (EKVX NSCLC) |
| --- | --- | --- | --- | --- | --- | --- | --- | --- | --- | --- | --- | --- | --- | --- | --- | --- | --- | --- | --- | --- |
| CCN(c1ccc(C(=O)N2CCN(c3ccccc3)CC2)cc1)S(C)(=O)=O | 104% | 97.7% | 64.1% | 100% | 105% | 101% | 99.6% | 105% | 100% | 108% | 100% | 103% | 90.2% | 88.7% | 109% | 96.3% | 87.9% | 100% | 95.8% |  |
| Cc1c(NCC(=O)Nc2nc3ccccc3[nH]2)c(=O)n(-c2ccccc2)n1C | 94.5% | 105% | 94.3% | 97% | 96.7% | 92.7% | 100% | 102% | 97.1% | 110% | 104% | 99.4% | 81.5% | 117% | 97.3% | 97.9% | 74% | 93.3% | 104% |  |
| O=C1c2[nH]cc(CN[C@@H]3CCCN3)c2C(=O)c2c1c(O)c1ccccc1c2O | -38.9% (active) | -98.4% (active) | -71.6% (active) | -84.9% (active) | -98.9% (active) | -95.1% (active) | -89.8% (active) | -100% (active) | -93% (active) | -100% (active) | -17.3% (active) | -32% (active) | -31.1% (active) | -89.3% (active) | -92.8% (active) | -18.4% (active) | 38.1% | -85.6% (active) | -84.7% (active) |  |
| O=C(Nc1nc2ccccc2[nH]1)C(=O)Nc1nc2ccccc2[nH]1 | 86.2% | 107% | 93.4% | 101% | 96.5% | 85.7% | 99.2% | 97.5% | 93.5% | 107% | 98.8% | 94.5% | 69.6% | 132% | 93.4% | 91.5% | 99.1% | 94.7% | 103% |  |
| CCOC(=O)c1c(Cl)c2c(n1Cc1ccc(OC)cc1)-c1oncc1CCC2 | 83.7% | 78.8% | 75% | 89.1% | 89.3% | 58.6% | 72.1% | 73.6% | 77.8% | 101% | 103% | 57.6% | 66.2% | 84.8% | 73.9% | 56.1% | 65.5% | 62.2% |  |  |
| O=C(NCc1ccco1)C1CCN(S(=O)(=O)c2ccc(Cl)cc2)CC1 | 70.6% | 83.2% | 72.2% | 84.3% | 83% | -43.6% (active) | 75.7% | 69.8% | 77.1% | 85.5% | 82.6% | 78.3% | 57.5% | 104% | 83.5% | 70.4% | 59% | -22.6% (active) | 47.2% |  |
| O=S(=O)(Nc1ncccn1)c1ccc(Nc2ccc3nnc(-c4ccncc4)n3n2)cc1 | 99.3% | 116% | 86.9% | 99.7% | 102% | 102% | 100% | 99.1% | 95.1% | 99.1% | 125% | 93.9% | 81% | 115% | 98.6% | 99.6% | 87.5% | 94.3% | 109% |  |
| COc1ccc(Cn2c(Br)c3c(c2-c2cc(OC)c(OC)c(OC)c2)CCc2sc(N)nc2-3)cc1 | 18.8% | -12.4% (active) | -0.745% (active) | 55.4% | 21.8% | 28.8% | 10.1% | 25.5% | 33.5% | 33.9% | 50.3% | 31.9% | 35.2% | 46.2% | 42.1% | 44.7% | -15.8% (active) | 3.52% (active) | 8.47% (active) |  |
| O=C(NCc1cccnc1)c1ccc([N+](=O)[O-])o1 | -68.1% (active) | -68.5% (active) | -3.32% (active) | 16.8% | 4.88% (active) | 24.5% | 4.47% (active) | -67.9% (active) | -77.9% (active) | 17% | -16.7% (active) | -53.4% (active) |  | -30.5% (active) | 34.5% | -3.61% (active) | 9.84% (active) | 54.4% | 65.8% | 62.1% |
| Cc1ccc(S(=O)(=O)N2C/C(=C\c3cc(F)cc(F)c3)C(=O)/C(=C/c3cc(F)cc(F)c3)C2)cc1 | -31.6% (active) | -48.7% (active) | -41.6% (active) | -61.7% (active) | -97.9% (active) | -60.3% (active) | -59.6% (active) | -91.1% (active) | -94.5% (active) | -80.1% (active) | -25.9% (active) | -73.9% (active) | -90.5% (active) | 8.08% (active) | -91.4% (active) | -7.75% (active) | -25.7% (active) | -9.43% (active) | -5.52% (active) |  |
| COc1ccc(-c2cc(=O)oc3c4c(ccc23)OCN(Cc2ccc(F)cc2)C4)cc1 | 64.3% | 42.4% | 69.7% | 72.2% | 59% | 54.9% | 3.99% (active) | 61.6% | 73% | 83.4% | 94.2% | 58.6% | 42.7% | 62.4% | 64.7% | 51.7% | 38.9% | 52.4% | 39.9% |  |
| Cc1nn2c(-c3nc4ccc(Cl)cc4[nH]3)c(-c3ccc(F)cc3)nc2s1 | 76.4% | 94.4% | 86.3% | 112% | 97.6% | 78.6% | 90.9% | 91.6% | 91.1% | 93.8% | 105% | 106% | 86.9% | 97.1% | 102% | 94.8% | 76.8% | 72% | 72.6% |  |

Reference: PubChem BioAssay (NCI)
